Data on nine compounds can be found in PubChem BioAssay (NCI).

The nature of experiment [1]: NCI Yeast Anticancer Drug Screen. Data for the rad50 strain (AID 155).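 Note: 0% = growth of vehicle-only cultures of the same strain.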 Particulars: S. cerevisiae rad50 strain growth inhibition, stronger effect = higher value. The essentials: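 Cells are treated with compound, grown, and their growth is then scored against vehicle-only cultures of the same repair-deficient yeast strain.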
Experiment [2] is described as follows: NCI Yeast Anticancer Drug Screen. Data for the mec2-1 strain (AID 157). The following applies: S. cerevisiae mec2-1 strain, stronger effect = higher value. The essentials: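 Vehicle-treated cultures served as reference for growth inhibition of compound-exposed mec2-1 yeast.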
Experiment [3] is described as follows: NCI Yeast Anticancer Drug Screen. Data for the sgs1 mgt1 strain (AID 161).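 Note: 0% = growth of cultures given vehicle only.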 Particulars: S. cerevisiae sgs1 mgt1 strain, stronger effect = higher value. The essentials: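 Inhibition of yeast growth, normalised to vehicle-treated controls, is reported for a strain bearing genetic alterations in DNA damage repair.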
Experiment [4] is described as follows: NCI Yeast Anticancer Drug Screen. Data for the cln2 rad14 strain (AID 165).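 Note: 0% = growth equal to vehicle treated cultures.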 The following applies: S. cerevisiae cln2 rad14 strain, stronger effect = higher value. The essentials:
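Each compound was tested on cln2 rad14 yeast. Inhibition of growth was calculated against vehicle-exposed controls.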

A short description of experiment [5]: NCI Yeast Anticancer Drug Screen. Data for the bub3 strain (AID 167). Particulars: S. cerevisiae bub3 mutant strain, stronger effect = higher value. An outline of the steps: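 Part of a panel of yeast mutants defective in DNA damage repair or cell cycle regulation. Each strain is grown with compound, and inhibition is calculated relative to solvent-treated cultures.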

Experiment [6] is described as follows: NCI Yeast Anticancer Drug Screen. Data for the mlh1 rad18 strain (AID 175). Particulars: S. cerevisiae mlh1 rad18 strain growth inhibition, stronger effect = higher value. The essentials: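 Vehicle-treated cultures served as the reference for growth inhibition in a yeast strain carrying DNA damage repair alterations exposed to each compound.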
Where [7] appears, read: at 5.0 µM (retest, dose inferred, filed as 0.5).
The mark [8] stands for this setting: at 50.0 µM (retest, dose inferred, filed as 5.0).

Molecules are shown by their SMILES. This is part of a sample that, as a whole, favours compounds with a hit. Of some 79,000 tested, about 15% had one in any assay. Unmarked numbers belong to inactive results. Active and inactive are the calls of the source. Cut-off read from the data, not from the text of the source: active = growth inhibition above about 70%; inactive = the rest.

Regarding `O=C1c2cc(O)ccc2C(=O)c2c1ccc(O)c2O`, the growth inhibition in experiment [1] (setting [7]) was 11%; in experiment [1] (setting [8]) it was 98% (active); in experiment [1] (at 50.0 µM) it was 98.7% (active); in experiment [2] (setting [7]) it was 14%; in experiment [2] (setting [8]) it was 99% (active); in experiment [2] (at 50.0 µM), 97.2% (active). Also, the growth inhibition was 12% in experiment [3] (setting [7]); 98% (active) in experiment [3] (setting [8]); 96.5% (active) in experiment [3] (at 50.0 µM); 12% in experiment [4] (setting [7]); 97% (active) in experiment [4] (setting [8]); 90.7% (active) in experiment [4] (at 50.0 µM). Further, the growth inhibition in experiment [5] (setting [7]) was 4%; in experiment [5] (setting [8]), 98% (active); in experiment [5] (at 50.0 µM), 97.8% (active); in experiment [6] (setting [7]), 4%; in experiment [6] (setting [8]), 99% (active); in experiment [6] (at 50.0 µM) it was 98.2% (active).
Regarding `OC(c1ccccc1)(c1ccccc1)c1ccc[cH-]1.OC(c1ccccc1)(c1ccccc1)c1ccc[cH-]1.[Fe+2]`, the growth inhibition is 3% in experiment [1] (setting [7]); -5% in experiment [1] (setting [8]); -0.6% in experiment [1] (at 50.0 µM); 3% in experiment [2] (setting [7]); -1% in experiment [2] (setting [8]); 9.45% in experiment [2] (at 50.0 µM). Also, the growth inhibition in experiment [3] (setting [7]) was 3%; in experiment [3] (setting [8]), -16%; in experiment [3] (at 50.0 µM), -2.3%; in experiment [4] (setting [7]), 4%; in experiment [4] (setting [8]) it was -15%; in experiment [4] (at 50.0 µM), -13.6%. In addition, the growth inhibition was 3% in experiment [5] (setting [7]); -1% in experiment [5] (setting [8]); 70.4% (active) in experiment [5] (at 50.0 µM); 1% in experiment [6] (setting [7]); -3% in experiment [6] (setting [8]); 35.4% in experiment [6] (at 50.0 µM).
For the compound `COC(=O)c1c2oc3c(C(=O)OC)cccc3nc-2cc(N)c1=O`, the growth inhibition in experiment [1] (setting [7]) is 0%; in experiment [1] (setting [8]), 19%; in experiment [1] (at 50.0 µM), 30.2%; in experiment [2] (setting [7]) it was 22%; in experiment [2] (setting [8]), 56%; in experiment [2] (at 50.0 µM) it was 25.7%. In addition, the growth inhibition in experiment [3] (setting [7]) is 6%; in experiment [3] (setting [8]), 22%; in experiment [3] (at 50.0 µM) it was 8.8%; in experiment [4] (setting [7]), -5%; in experiment [4] (setting [8]) it was -2%; in experiment [4] (at 50.0 µM) it was -46.5%. The growth inhibition in experiment [5] (setting [7]) was 49%; in experiment [5] (setting [8]), 59%; in experiment [5] (at 50.0 µM), 66.5%; in experiment [6] (setting [7]) it was 3%; in experiment [6] (setting [8]), 44%; in experiment [6] (at 50.0 µM), 22.5%.
Take `Nc1ccc2c(SCC(=O)Nc3ccccc3-c3ccccc3NC(=O)CSc3c4ccccc4nc4cc(N)ccc34)c3ccccc3nc2c1`: the growth inhibition in experiment [1] (setting [7]) is 25%; in experiment [1] (setting [8]), 97% (active); in experiment [1] (at 50.0 µM), 90% (active); in experiment [2] (setting [7]) it was 24%; in experiment [2] (setting [8]) it was 98% (active); in experiment [2] (at 50.0 µM), 92.5% (active). Also, the growth inhibition in experiment [3] (setting [7]) was 33%; in experiment [3] (setting [8]), 97% (active); in experiment [3] (at 50.0 µM), 91.2% (active); in experiment [4] (setting [7]), 17%; in experiment [4] (setting [8]), 97% (active); in experiment [4] (at 50.0 µM) it was 78.8% (active). Also, the growth inhibition is 27% in experiment [5] (setting [7]); 97% (active) in experiment [5] (setting [8]); 90.5% (active) in experiment [5] (at 50.0 µM); 11% in experiment [6] (setting [7]); 96% (active) in experiment [6] (setting [8]); 87.5% (active) in experiment [6] (at 50.0 µM).
`Cc1cc(C)c(O)c(Cc2cc(Cl)cc(Cc3cc(C)cc(C)c3O)c2O)c1`: the growth inhibition in experiment [1] (setting [7]) was 0%; in experiment [1] (setting [8]) it was 91% (active); in experiment [1] (at 50.0 µM), 94% (active); in experiment [2] (setting [7]), 1%; in experiment [2] (setting [8]), 93% (active); in experiment [2] (at 50.0 µM), 92.5% (active). Further, the growth inhibition in experiment [3] (setting [7]) is 13%; in experiment [3] (setting [8]) it was 93% (active); in experiment [3] (at 50.0 µM) it was 95.3% (active); in experiment [4] (setting [7]), 6%; in experiment [4] (setting [8]), 91% (active); in experiment [4] (at 50.0 µM) it was 95.2% (active). For the same compound, the growth inhibition in experiment [5] (setting [7]) was -9%; in experiment [5] (setting [8]), 92% (active); in experiment [5] (at 50.0 µM) it was 93.5% (active); in experiment [6] (setting [7]), 15%; in experiment [6] (setting [8]), 92% (active); in experiment [6] (at 50.0 µM), 91.4% (active).
With `Cc1c(O)c2c(c(O)c1Br)C(=O)C=CC2=O`, the growth inhibition in experiment [1] (setting [7]) was 88% (active); in experiment [1] (setting [8]), 96% (active); in experiment [1] (at 50.0 µM), 70.8% (active); in experiment [2] (setting [7]), 93% (active); in experiment [2] (setting [8]) it was 98% (active); in experiment [2] (at 50.0 µM), 90.5% (active). The growth inhibition is 74% (active) in experiment [3] (setting [7]); 98% (active) in experiment [3] (setting [8]); 90.5% (active) in experiment [3] (at 50.0 µM); 49% in experiment [4] (setting [7]); 97% (active) in experiment [4] (setting [8]); 87.3% (active) in experiment [4] (at 50.0 µM). For the same compound, the growth inhibition in experiment [5] (setting [7]) is 98% (active); in experiment [5] (setting [8]), 98% (active); in experiment [5] (at 50.0 µM), 89.1% (active); in experiment [6] (setting [7]), 96% (active); in experiment [6] (setting [8]), 97% (active); in experiment [6] (at 50.0 µM), 90.8% (active).
As to `COc1ccc(N2C(=O)C(=O)N(c3ccccc3[N+](=O)[O-])C2=S)cc1`, the growth inhibition is 16% in experiment [1] (setting [7]); 99% (active) in experiment [1] (setting [8]); 86.3% (active) in experiment [1] (at 50.0 µM); -10% in experiment [2] (setting [7]); 96% (active) in experiment [2] (setting [8]); 90% (active) in experiment [2] (at 50.0 µM). Besides, the growth inhibition is 7% in experiment [3] (setting [7]); 98% (active) in experiment [3] (setting [8]); 86.2% (active) in experiment [3] (at 50.0 µM); 16% in experiment [4] (setting [7]); 94% (active) in experiment [4] (setting [8]); 72.2% (active) in experiment [4] (at 50.0 µM). For the same compound, the growth inhibition in experiment [5] (setting [7]) is 7%; in experiment [5] (setting [8]), 98% (active); in experiment [5] (at 50.0 µM) it was 78.2% (active); in experiment [6] (setting [7]), 3%; in experiment [6] (setting [8]) it was 98% (active); in experiment [6] (at 50.0 µM), 83.9% (active).
Turning to `COC1=C(C)C(=O)C2=C(C1=O)C1C3CC4=C(C(=O)C(OC)=C(C)C4=O)C(CNC(=O)C(C)=O)N3C(C#N)C(C2)N1C` (configuration not stated), the growth inhibition in experiment [1] (setting [7]) is 78% (active); in experiment [1] (setting [8]), 98% (active); in experiment [1] (at 50.0 µM), 90.2% (active); in experiment [2] (setting [7]) it was 53%; in experiment [2] (setting [8]), 99% (active); in experiment [2] (at 50.0 µM), 92% (active). For the same compound, the growth inhibition in experiment [3] (setting [7]) was 35%; in experiment [3] (setting [8]), 99% (active); in experiment [3] (at 50.0 µM), 91.7% (active); in experiment [4] (setting [7]), 88% (active); in experiment [4] (setting [8]), 96% (active); in experiment [4] (at 50.0 µM) it was 89.6% (active). Further, the growth inhibition in experiment [5] (setting [7]) was 22%; in experiment [5] (setting [8]), 98% (active); in experiment [5] (at 50.0 µM), 90.2% (active); in experiment [6] (setting [7]), 51%; in experiment [6] (setting [8]) it was 99% (active); in experiment [6] (at 50.0 µM), 88.3% (active).
With `CN(C(=O)c1ccc(Cl)cc1)C(=S)N1CCN(c2ccccc2)CC1`, the growth inhibition in experiment [1] (setting [7]) was -11%; in experiment [1] (setting [8]), 72% (active); in experiment [1] (at 50.0 µM), 80.3% (active); in experiment [2] (setting [7]), -5%; in experiment [2] (setting [8]), 80% (active); in experiment [2] (at 50.0 µM), 74.1% (active). The growth inhibition was -16% in experiment [3] (setting [7]); 82% (active) in experiment [3] (setting [8]); 79% (active) in experiment [3] (at 50.0 µM); 3% in experiment [4] (setting [7]); 41% in experiment [4] (setting [8]); 61.2% in experiment [4] (at 50.0 µM). The growth inhibition is 1% in experiment [5] (setting [7]); 88% (active) in experiment [5] (setting [8]); 63.5% in experiment [5] (at 50.0 µM); -10% in experiment [6] (setting [7]); 89% (active) in experiment [6] (setting [8]); 72.5% (active) in experiment [6] (at 50.0 µM).
